# Measured values published in PubChem BioAssay (NCATS).
# Values joined by “and” are separate entries in the source; they are usually repeats but may differ in a detail not shown here. Equal values may be shown once. Results filed as inconclusive are left out. Where a call stands in place of a potency, no number is given. Active and inactive are the calls of the source. Calls come from the whole dose curve; as a rule, active = well fitted curve in the direction sought with a large enough effect; inconclusive = small, poorly fitted or top-dose-only effect, or another doubt; inactive = no such curve, though single readings can be large; an effect the other way counts as inactive or inconclusive.
# Test system: Zika virus NS2B-NS3 protease (unlinked complex)
# Test: Confirmatory screen GU AMC qHTS for Zika virus inhibitors (AID 1347153); note: nearly all actives have a fitted effect of over 70% in size
# Conditions: Recombinant NS2B-NS3 protease, AMC substrate fluorescence; series mostly up to 57.1 µM
# Outline: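 Noncovalent NS2B hydrophilic domain/NS3 protease complex (25 nM) in 10 mM Tris-HCl pH 8.0, 0.01% Tween 20 was preincubated 15 min at room temperature with compounds. Then 10 µM AMC substrate (Km 18.3 µM) was added; fluorescence was read over 15 min and fitted to a 4-parameter Hill equation.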
row,SMILES,outcome
1,C=C[C@@H]1CN2CC[C@@H]1C[C@H]2[C@H](O)c1ccnc2ccc(OC)cc12,inactive
2,COC(=O)C1=C(C)NC(C)=C(C(=O)OC)C1c1cccc(NC(=O)NCCCN2CCC(c3cccc(OC)c3)CC2)c1,inactive
3,CCCCN(CC)c1nc(C)nc2c1c(C)cn2-c1c(C)cc(C)cc1C,inactive

# Test system: Zika virus NS2B-NS3 protease
# Test: Primary screen GU AMC qHTS for Zika virus inhibitors (AID 1347154); note: nearly all actives have a fitted effect of over 70% in size; note: potency is the fitted concentration of half-maximal effect
# Conditions: Zika NS2B-NS3 unlinked protease, AMC fluorogenic substrate; series mostly up to 54.1 µM
# Outline: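 Unlinked Zika NS2B hydrophilic domain/NS3 protease domain noncovalent complex (25 nM final) in 10 mM Tris-HCl pH 8.0, 0.01% Tween 20, with AMC peptide substrate. Fluorescence (ex 340, em 450 nm) change over 15 min, room temperature; percent inhibition fitted to 4-parameter Hill equation.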
row,SMILES,Potency
1,CC(N)C(=O)OC(C)(C)Cc1ccc(Cl)cc1 (stereo unspecified),inactive
2,O=c1[nH]c2cc(C(F)(F)F)ccc2n1-c1cc(C(F)(F)F)ccc1O,inactive
3,CN1CCN(c2cc3c(nn2)Oc2ccccc2N3C)CC1,9.89 µM (active)
4,O=C(Nc1cccc(C(=O)Nc2ccc(S(=O)(=O)O)c3cc(S(=O)(=O)O)cc(S(=O)(=O)O)c23)c1)Nc1cccc(C(=O)Nc2ccc(S(=O)(=O)O)c3cc(S(=O)(=O)O)cc(S(=O)(=O)O)c23)c1,inactive

# Test system: Zika virus NS2B-NS3 protease (linked construct)
# Test: Primary screen NINDS Rhodamine qHTS for Zika virus inhibitors (AID 1347160); note: nearly all actives have a fitted effect of over 55% in size; note: potency is the fitted concentration of half-maximal effect
# Conditions: purified NS2B-NS3 protease, Rhodamine110 substrate fluorescence; series mostly up to 57.1 µM
# Outline: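 Purified linked NS2B-NS3 protease (NS2B hydrophilic domain joined to NS3 protease by flexible linker), 25 nM in 10 mM Tris-HCl pH 8.0, 0.01% Tween 20. Compounds titrated, 15 min preincubation at room temperature; 1.5 microM Rhodamine110 substrate, FITC fluorescence change over 15 min.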
row,SMILES,Potency
1,O=c1cc(-c2ccccc2)oc2c(O)c(O)ccc12,6.97 µM (active)
2,COC(=O)C1=C(C)NC(C)=C(C(=O)OC)C1c1cccc(NC(=O)NCCCN2CCC(c3cccc(OC)c3)CC2)c1,inactive
3,CCCCN(CC)c1nc(C)nc2c1c(C)cn2-c1c(C)cc(C)cc1C,inactive
4,NS(=O)(=O)c1ccc(-n2nc(C(F)(F)F)cc2-c2ccc(Cl)cc2)cc1,inactive

# Test system: not listed separately
# Test: Confirmatory screen NINDS Rhodamine qHTS for Zika virus inhibitors (AID 1347161); note: nearly all actives have a fitted effect of over 60% in size; note: potency is the fitted concentration of half-maximal effect
# Conditions: purified enzyme assay, Rhodamine110 substrate fluorescence, 15 min; series mostly up to 114 µM
# Excerpt: Avindra Nath, Ph.D., National Institute of Neurological Disorders and Stroke (NINDS), Bethesda, MD
# Radhakrishnan Padmanabhan, Ph.D., Georgetown University (GU), Washington D.C.
# Zika Virus causes congenital defects, including microcephaly and is associated with Guillain-Barre syndrome, eningoencephalitis and myelitis in infected adult. […] Using a target-based approach, we hope to establish a screening paradigm to uncover novel, cell-active NS2B-NS3 protease (Zika Virus) specific inhibitors from NCATS' collection of small molecules using qHTS.
# Four assay panel was created to identify potential Zika Virus inhibitors. Namely, (1) GU unlinked NS2B-NS3 AMC tagged protease qHTS, (2) GU unlinked NS2B-NS3 Rhodamine tagged protease qHTS, (3) NINDS linked NS2B-NS3 AMC tagged protease qHTS, (4) NINDS linked NS2B-NS3 Rhodamine tagged protease qHTS. Active compounds were re-acquired and re-screened to confirm inhibition. Inhibitors were further screened against various confirmatory and counterscreens in dose response format.
# Early Translation Branch (ETB)
# National Center for Advancing Translational Sciences (NCATS), Rockville, MD
# National Institute of Health (NIH), Bethesda, Maryland
# For the linked assay, Nath lab (NINDS) provided the purified linked NS2B-NS3 protease which is consists of hydrophilic domain of NS2B linked to the NS3 protease domain by a flexible (-[…]-) linker. Control compound aprotinin is obtained from Thermo Scientific (#78432; Waltham, Massachusetts). Rhodamine110 substrate ([N-Cbz]-Nle-Lys-Arg-Arg-Rhod110-Arg-Arg-Lys-Nle-[N-Cbz]) was purchased from either Genscript or Bachem.
# 1536-well Protease (Rhodamine110 Substrate) Assay:
# Briefly, 3 microL of enzyme (25 nM final concentration), in assay buffer (10 mM Tris-HCl pH 8.0 with 0.01% Tween 20) were dispensed into a 1,536-well solid-bottom black plate (Greiner Bio One, Monroe, NC). Twenty-three nL of compounds (final concentration range 7.28 nM to 114 microM) or control Aprotinin (final concentration range 3.47 nM to 114 microM) were transferred via Wako Pin-tool (Wako Automation, Richmond, VA). Samples were incubated (room temperature, protected from light) for 15 minutes followed by a 1 microL Rhodamine110 substrate addition (1.5 microM final concentration). Plates were then immediately read on a ViewLux High-throughput CCD imager (PerkinElmer, Waltham, MA) equipped with FITC fluorescence optics (480(20) nm excitation, 540(25) nm emission), then incubated (room temperature, protected from light) for 15 minutes (~15% conversion). The change in fluorescence intensity over the 15-minute reaction period was normalized against no-inhibitor and no-enzyme controls and the resulting percent inhibition data were fitted to a 4-parameter Hill equation. Aprotinin was used as intraplate control.
row,SMILES,Potency
1,C=C[C@@H]1CN2CC[C@@H]1C[C@H]2[C@H](O)c1ccnc2ccc(OC)cc12,inactive
2,CN1CCN(c2cc3c(nn2)Oc2ccccc2N3C)CC1,inactive
3,COc1ccc(Br)cc1S(=O)(=O)NC(=O)/C=C/c1ccccc1Cc1ccc2ccccc2c1,1.96 µM (active)
4,O=C(Nc1cccc(C(=O)Nc2ccc(S(=O)(=O)O)c3cc(S(=O)(=O)O)cc(S(=O)(=O)O)c23)c1)Nc1cccc(C(=O)Nc2ccc(S(=O)(=O)O)c3cc(S(=O)(=O)O)cc(S(=O)(=O)O)c23)c1,2 µM (active) and 1.26 µM (active)
5,COC(=O)C1=C(C)NC(C)=C(C(=O)OC)C1c1cccc(NC(=O)NCCCN2CCC(c3cccc(OC)c3)CC2)c1,inactive
